Assay outcomes: PubChem, National Center for Advancing Translational Sciences (NCATS)
JMJD2A Tudor: blocks the human JMJD2A Tudor domain; O75164; AlphaScreen JMJD2A-Tudor / H3K4me3 peptide binding; Potency, µM (highest dose often 114 µM), inactives show at the highest dose activity change, negative = inhibition, usual class: inhibitors; 390,000 compounds, 4.4% hits; AID 504339; also: % is scaled to controls: 0 for no effect and ±100 for the full control effect; nearly all actives have a fitted effect of over 50% in size
BAZ2B inh: BAZ2B (human) inhibition; 360,000 compounds, 4.4% hits; AlphaScreen BAZ2B-H3K14Ac peptide displacement; Potency, µM (titrated, usually from 114 µM), inactives show at the highest dose activity change, negative = inhibition, hits mostly inhibitors; Q9UIF8; also: % is scaled to controls: 0 for no effect and ±100 for the full control effect; nearly all actives have a fitted effect of over 60% in size
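Multi-concentration screen (max 110 uM) measuring displacement of acetylated histone H3 peptide from BAZ2B by AlphaScreen, using 50 nM protein, 50 nM peptide and 10 ug/mL streptavidin donor plus Ni-chelate acceptor beads.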
HP1b binding inh: blocks HP1-beta chromodomain binding to methylated histone tails; P83916; AlphaScreen HP1-beta / biotin-H3K9me3 peptide binding; Potency, µM (top dose mostly 114 µM), for the others: at the top dose activity change, negative = inhibition, hits mostly inhibitors; 390,000 compounds, 0.56% hits; AID 540317; also: nearly all actives have a fitted effect of over 70% in size
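AlphaScreen: HP1-beta (50 nM) preformed 30 min with biotin-H3(1-18)K9me3 peptide (50 nM) in PBS pH 7.4, 0.01% Tween-20. Compound added for 30 min at RT, then streptavidin donor/nickel chelate acceptor beads (10 ug/mL) for 30 min.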
GLS inhibitor: glutaminase GLS (human) inhibition | O94925 | GLS enzymatic activity, qHTS titration | Potency, µM (doses to about 45.5 µM), without a hit: at the top dose activity change, negative = inhibition, actives largely listed as inhibitors | 410,000 compounds, 0.21% hits | AID 624170; also: % is scaled to controls: 0 for no effect and ±100 for the full control effect
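hKGA in 45 mM KH2PO4 pH 8.2, 0.02% Tween-20 with pin-transferred compounds; 1 mM L-glutamine (stock) plus glutamate oxidase/HRP/Amplex Red coupling added. Fluorescence read initially and after 30 min at RT.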
G9a inh: inhibitors of human histone lysine methyltransferase G9a | Q96KQ7 | G9a H3K9 monomethylation, AlphaScreen, 2 h | Potency, µM (titrated, usually from 102 µM), for inactives: at the top dose activity, negative = inhibition, usual class: inhibitors | 350,000 compounds, 8.8% hits; also: % is scaled to controls: 0 for no effect and ±100 for the full control effect; nearly all actives have a fitted effect of over 75% in size
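Chemiluminescent proximity detection of H3K9 monomethylation, read after 10 min bead incubation in the dark. Reaction: 20 nM G9a, 500 nM biotin-H3K9 peptide, 20 uM SAM cofactor, 2 h, room temperature, following 15 min enzyme-compound preincubation.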
Numbers without * were called inactive; ? = inconclusive; / = no result given; ! = repeats disagree; [ ] = another dose, or the depositor's remark. Rows were chosen to be rich in hits. Some 10% of all compounds tested hit in one or more screens of this group. Calls follow the shape of the dose curve; as a rule, active = well fitted curve in the direction sought with a large enough effect; inconclusive = small, poorly fitted or top-dose-only effect, or another doubt; inactive = no such curve, though single readings can be large; an effect the other way counts as inactive or inconclusive. Potency is read from the fitted curve at half-maximal effect.

SMILES	JMJD2A Tudor	BAZ2B inh	HP1b binding inh	GLS inhibitor	G9a inh
C[C@@H](NC(=O)[C@@H]1CCCN1C(=O)[C@@H]1CCCN1C(=O)c1cccc(Cl)c1)c1ccccc1	/	/	/	1%	/
COCCn1nnnc1C(C(C)C)N1CCOCC1 (centres undefined)	-23%	-3%	18%	17%	79µM*
C/C(=N\Nc1ccc(Cl)c(Cl)c1)c1ccc(-n2ccnc2)cc1	-31%	?	13%	11%	11µM*
COc1cc(C(=O)Nc2ccc(Nc3ccccc3)cc2)cc(OC)c1OC	?	?	-21%	11%	50µM*
Cc1cccc(Cn2c(C)c(C)c3cc(C(=O)NCc4ccco4)ccc32)c1	?	-33%	-1%	?	-48%[59 µM]
Cc1cc(C)c(CSc2ncc(-c3ccc([N+](=O)[O-])cc3)[nH]2)c(C)c1	?	10µM*	?	4%	?
O=C(COC(=O)COc1ccc(Cl)cc1)NC1CCCC1	-5%	-1%	27%	1%	4%[2.33 µM]
COc1cccc(Cn2cnc3c2c(=O)n(C)c(=O)n3C)c1	-7%	-2%	59%	1%	28%[59 µM]
CCOC(=O)c1c(-c2ccc(C)o2)csc1NC(=S)NC(=O)c1cccs1	-34%	?	-18%	14%	?
CCOc1ccc(NC(=O)CN2CCN(CC(=O)Nc3ccc(N(CC)CC)cc3)CC2)cc1	-6%	-2%	20%[57 µM]	13%	?
CCOC(=O)CNC1CC(=O)N(c2ccc(Br)cc2)C1=O (centres undefined)	-10%	-13%	47%	0%	10µM*
CCCSc1nc(-c2ccc(OC)cc2)cc(-c2ccccc2OC)c1C#N	22%	22%	-39%	-4%	1.8µM*
O=C(c1ccco1)N1CCn2cccc2C1c1ccccc1 (centres undefined)	50µM*	35µM*	71µM*	-10%	?
CN1CC(c2ccccn2)C2(SC(=S)N(Cc3ccccc3)C2=O)C12C(=O)Nc1ccccc12 (centres undefined)	22µM*	14µM*	?	2%	/
CCN(C(C)=O)c1cnc(C=NNC(N)=S)c2ccccc12	56µM*	/	2%	26%	/
COCc1cc(=O)[nH]c(Nc2nc3ccccc3o2)n1	79µM*	40µM*	47%	7%	68%[59 µM]
O=[N+]([O-])c1cc([N+](=O)[O-])c2nonc2c1Nc1ccccc1O	-18%	-21%	22%	27%	?
O=C(Nc1ccc(N2CCCC2)cc1)C(Cl)c1ccccc1 (centres undefined)	28µM*	50µM*	45µM*	-20%	10µM*
COC(=O)COc1ccc(C(C2C(=O)CC(C)(C)CC2=O)C2C(=O)CC(C)(C)CC2=O)cc1	13%	12%	52%	28%	32µM*
O=C(CCC1COc2ccccc2O1)Nc1ncccc1O (centres undefined)	50µM*	?	8%	29%	-5%[59 µM]
Cc1ccc(O)c(N=Cc2cc(Cc3ccccc3)cc([N+](=O)[O-])c2O)c1	40µM*	10µM*	?	11µM*	?
CC(=O)N1CCN(c2ccc(C(N)=O)cc2[N+](=O)[O-])CC1	-3%	-8%	42%	9%	-2%
COc1cc2c(cc1OC)C(c1ccccc1)N(C(=O)c1ccccc1)CC2 (centres undefined)	?	?	13%	-1%	-18%
CC(=O)c1sc2nc(-c3cccs3)ccc2c1N	25µM*	2%	-3%	13%	1.6µM*
C[C@@H](O)CNC(C)(C)CC(=O)N[C@@H]1CCc2ccccc2N(Cc2ccc(-c3ccccc3-c3nn[nH]n3)cc2)C1=O	/	/	/	/	18%[59 µM]
SMILES	JMJD2A Tudor	BAZ2B inh	HP1b binding inh	GLS inhibitor	G9a inh
COCCn1c(-c2ccccc2)csc1=Nc1cccnc1	?	40µM*	?	0%	40µM*
O=C(c1cccc(N2C(=O)c3ccccc3C2=O)c1)N1CCCCCC1	0%	?	44%	-3%	22µM*
CCCCn1c(-c2csc3c2CCCC3)n[nH]c1=S	40µM*	-31%	-5%	?	?
Cc1cc(/C=C2/C(=N)N3C(c4ccccc4)=CSC3=NC2=O)c(C)n1-c1ccccc1	-13%	4%	35%	-5%	50µM*
NC(=O)C1CCCCc2c1[nH]c1ccc(Cl)cc21 (centres undefined)	?	-13%	5%	3%	-16%
CCOC(=O)N1CCN(C(=O)CSc2nnc(C3COc4ccccc4O3)o2)CC1 (centres undefined)	-9%	-3%	18%	0%	?
CCO/C=C1/C(=O)N(C)C(=O)c2cc(OC)ccc21	-11%	-1%	28%	15%	3.5µM*
CCOc1ccc(C2=Nc3ccc(Br)cc3C(c3ccc(N4CCOCC4)cc3)=NN2)cc1	-19%	-3%	4%	4%	45µM*
CC(C)(C)n1nnnc1C(c1cc2ccccc2o1)N(CCC#N)Cc1ccccc1 (centres undefined)	/	/	/	8%	/
O=C(CCS(=O)(=O)c1nc(-c2cccs2)cc(C(F)(F)F)n1)Nc1ccc(OC(F)(F)F)cc1	-8%	11%	23%	6%	-4%[59 µM]
CCCCCC(=O)Nc1ccc(-c2csc(C)n2)cc1	-14%	27%	16%	6%	7%[59 µM]
CC(=O)Sc1nc(-c2ccccc2)[nH]c1S(=O)(=O)c1ccc(C)cc1	13µM*	?	?	?	2.2µM*
COc1cc(S(N)(=O)=O)c(OC)cc1N	-11%	-27%	30%	11%	0%
Cc1nc(N)sc1-c1csc(Nc2ccccc2)n1	?	50µM*	-38%	19%	?
CCOCCCNC(=O)c1ccc(Cn2c(=S)[nH]c3c([nH]c4ccc(OC)cc43)c2=O)cc1	-26%	-2%	15%	?	?
N#CN=c1snc(-c2ccccc2)n1-c1ccc(Cl)cc1	-6%[57.1 µM]	/	24%[57 µM]	/	/
O=C(CSc1nccn1-c1ccccc1)N1CCc2ccccc21	-19%	?	-12%	-2%	?
CCSc1ncc(Cl)c(C(=O)N(Cc2ccccc2)c2ccc(OC)cc2)n1	3%	7%	47%	3%	21%[59 µM]
CCN(CC(=O)Nc1cccc(OC)c1)CC(=O)Nc1ccc(C)cc1Cl	20µM*	32µM*	-18%	3%	?
CC1(C)Cc2c(C#N)c(NC3CCCCC3)nc(-c3ccco3)c2CO1	/	5%	/	/	11µM*
Cc1n[nH]c(=S)n(NC(=O)/C=C/C(=O)Nn2c(=S)[nH]nc(C)c2=O)c1=O	13µM*	25µM*	?	11µM*	?
CCc1ccc(CNC(=O)C2CCCN(S(=O)(=O)c3ccc4c(ccn4C)c3)C2)cc1 (centres undefined)	-14%	-5%	11%[57 µM]	-12%	7%[59 µM]
O=C(Nc1c2c(nn1-c1ccc(F)cc1)CS(=O)C2)c1ccc2c(c1)OCO2 (centres undefined)	89µM*	-3%	2%	3%	/
